# Assay outcomes: PubChem, National Center for Advancing Translational Sciences (NCATS)
# DRD3 antagonist: D3 dopamine receptor (human) antagonism | D3R cells, DiscoveRx beta-arrestin luminescence, antagonist mode; active compounds read low | max response, negative = inhibition, % | hit rate 2.5% among 360,000 | AID 652054; in the data active means max response below about -50%; inconclusive means no clear call, values can overlap the other calls; further: on the % scale 0 is the no-effect control and ±100 the full control effect
# Target sequence (P35462 whole entry, looked up): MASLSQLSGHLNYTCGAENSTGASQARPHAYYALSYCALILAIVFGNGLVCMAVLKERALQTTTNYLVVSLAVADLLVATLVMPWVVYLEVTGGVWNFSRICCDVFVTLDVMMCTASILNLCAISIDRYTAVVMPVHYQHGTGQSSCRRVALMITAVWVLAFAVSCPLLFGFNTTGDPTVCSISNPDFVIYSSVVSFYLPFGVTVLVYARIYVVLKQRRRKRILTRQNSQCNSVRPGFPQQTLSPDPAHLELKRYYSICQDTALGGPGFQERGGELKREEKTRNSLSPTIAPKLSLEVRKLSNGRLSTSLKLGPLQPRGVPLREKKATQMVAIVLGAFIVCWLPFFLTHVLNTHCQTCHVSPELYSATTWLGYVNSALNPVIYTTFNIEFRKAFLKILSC
#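 Cells plated overnight at 1500 cells/well, then exposed to library compounds with dopamine controls for 90 minutes at 37 degrees C. DiscoveRx reagent added for 30–60 minutes at room temperature; luminescence read, quantitative HTS format.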
# D1 ag: activates the human D1 dopamine receptor; P21728; HEK293 T-REx D1 cells, calcium flux, agonist mode; activation, % at 2 µM; hit rate 1% among 360,000; AID 504660; in the data active means activation above about 30%; further: 0% is about no effect
#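 Inducible HEK293 T-REx D1 cells, force-coupled to calcium signalling, were plated at 4000 cells/well with tetracycline and held overnight at 30 C. After no-wash calcium dye loading, compound-evoked calcium rise over 180 s flagged agonists.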
# D1 antagonist: human D1 dopamine receptor antagonism; AID 504652; P21728; hit rate 3.2% among 360,000; activity change, negative = inhibition, % at 10 µM; HEK293 TREx D1 cells, calcium flux, dopamine EC80; active compounds read low; in the data active means activity change below about -30%; further: on the % scale 0 is the no-effect control and ±100 the full control effect
#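 After overnight tetracycline induction at 30 C, force-coupled D1 HEK293 cells took up a no-wash calcium dye at room temperature. Compounds were added and monitored 180 s, and the response to EC80 dopamine was then recorded.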
# D1 potentiator: enhances dopamine response at the human D1 receptor; P21728; HEK293 TREx D1 cells, calcium flux, dopamine EC20 potentiation; potentiation, % at 10 µM; hit rate 0.036% among 360,000; AID 504651; in the data active means potentiation above about 30%; further: 0% is about no effect
# D3 ag: D3 dopamine receptor (human) agonism. hit rate 0.58% among 410,000. P35462. D3R DiscoveRx beta-arrestin cells, luminescence, 90 min. max activation, %; in the data active means max activation above about 30%; further: 0% is about no effect
#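 Agonist mode: compounds and dopamine controls were applied to plated cells for 90 min at 37 degrees C after an overnight attachment at 1500 cells/well. Luminescent read-out followed 30 - 60 minutes at room temperature with DiscoveRx detection reagent.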
# Numbers without * were called inactive; ? = inconclusive; / = not tested or not shown; ! = repeats disagree. In the library only some 6.1% were active in any assay of this set; here they are far more common.
SMILES,DRD3 antagonist,D1 ag,D1 antagonist,D1 potentiator,D3 ag
Cc1nncn1-c1ccc(C(=O)Nc2cc(F)ccc2F)cc1,/,0,2,-4,1
O=C(NCCc1csc(-c2cccc(F)c2)n1)c1cccs1,/,6,-62*,-5,-9
CC1CCN(S(=O)(=O)c2ccc3c(ccn3CCC(=O)NCc3ccccc3F)c2)CC1,/,1,4,-2,-4
O=C(NN=C1CCCC1)c1cc(Br)ccc1O,1,12,-18,-5,-3
CC1=CC(=O)C(C(C)C)=C/C1=N/OS(=O)(=O)c1ccccc1,-79*,11,-31*,-8,1
COc1ccc(CCn2c(N)cc(=O)[nH]c2=O)cc1OC,-86*,1,-48*,-7,-13
Cc1nnsc1NC(=O)OCc1ccc(C(C)(C)C)cc1,28,8,-32*,-2,6
O=c1c2cc(F)ccc2[nH]c(=S)n1CCCN1CCOCC1,-26,0,-6,-5,-40
Cc1nc(NCCCN2CCOCC2)c2cnn(-c3ccccc3)c2n1,-51*,/,/,/,-19
Fc1ccc(CSc2ccc(-c3ccco3)nn2)cc1,?,1,-85*,-7,-1
CCOC(=O)/C(=N/Nc1ccc(OC)cc1)N1CCCc2ccccc21,6,0,-42*,-3,3
O=C(O)c1sccc1Oc1ccc(NS(=O)(=O)c2ccc(Cl)cc2)cc1,17,3,5,-4,2
Cc1cccc(N2CCN(c3ncnc4c3nc3n4CCCCC3)CC2)c1C,/,-1,0,3,7
Oc1c(Br)cc(Br)cc1/C=N/N1CCN(Cc2ccccc2)CC1,-80*,3,17,1,-28
CCC(=O)c1ccc(OCC(=O)OCC(=O)c2cc(C)n(C3CC3)c2C)cc1,1,12,-5,0,-3
CN(C)c1ccc(CNC(=O)Cc2ccc(NC(=O)N3CCCCc4ccccc43)cc2)cc1,/,6,7,3,-1
COc1ccc2nc(-c3ccccc3)cc(OC)c2c1,35,1,-60*,-6,33*
Cc1cc(=O)n2nc(N(C)CC(=O)NCc3ccccc3C)sc2n1,/,1,-4,-2,-10
CS(=O)(=O)N1CCc2cc(C(=O)Nc3ccc(Cl)cc3)ccc21,?,8,-9,-6,94*
Cc1cccc(CN2CCN(CC(=O)O)C2=O)c1,-109*,3,33,5,-1
CC(C)(C)CC(C)(C)NC(=O)Nc1cccc([N+](=O)[O-])c1,-16,18,-41*,-8,3
CC(C)(C)OC(=O)CC(=O)NNC(=O)c1cc2ccccc2[nH]1,/,2,12,2,/
CCS(=O)(=O)N1CCC(C(=O)NCCCN2CCN(c3ccccc3F)CC2)CC1,-52*,0,-75*,-13,40*
CCN(CC)c1ccc(NC(=O)Cn2nnc(-c3cccc(OC)c3OC)n2)c(C)c1,16,1,4,4,31*
CN(C)S(=O)(=O)N1CCC(Oc2ccc(C(=O)N3CCCCCCC3)cc2)CC1,14,23,-35*,-8,4
SMILES,DRD3 antagonist,D1 ag,D1 antagonist,D1 potentiator,D3 ag
C=CCNC(=O)C1CC(=O)N(c2ccc(OCC(=O)Nc3ccc(C)cc3)cc2)C1 (stereo unspecified),0,0,-31*,-11,1
CCCN(CCC)c1nc(-c2ccccc2F)nc2ccccc12,/,39*,3,0,5
CC(C)CCNC(=O)N1CCN(S(=O)(=O)c2ccc3c(ccn3C)c2)CC1,/,0,-22,3,6
COc1cccc(/C=N/NC(=O)CNC(=O)c2cccnc2)c1O,5,1,-20,-7,-17
O=C(Nc1cccnc1)c1ccc(COc2ccccc2Br)cc1,-25,6,-69*,-3,-3
Cc1cc2c(C)nc(-c3ccccc3)nc2o1,2,0,-50*,-6,1
CN1C2CCC1/C(=C\c1ccccc1F)C(=O)/C2=C/c1ccccc1F,-54*,1,-5,-2,-8
CCOc1cc(Cl)c(S(=O)(=O)n2ccnc2)cc1Cl,/,-1,20,-2,6
CCC1=NN(C(=O)Cc2ccc([N+](=O)[O-])cc2)C(O)(C(F)(F)F)C1 (stereo unspecified),-1,33*,-12,-3,5
COc1cccc(CNC(=O)c2ccc(CN3CC(=O)N4CCCCC4C3=O)cc2)c1 (stereo unspecified),/,0,-1,-2,-1
O=C(CCCCn1c(=O)c2ccccc2n(CC(=O)Nc2ccccc2)c1=O)NCc1ccccc1Cl,/,15,8,-2,-10
Cc1cc(C)cc(Nc2cc(C)nc3nc(-c4ccco4)nn23)c1,/,3,-39*,0,5
CCN(c1ccc(Cl)cc1)S(=O)(=O)c1nnc(NC(=O)C2CCCCC2)s1,/,16,3,-1,-17
CCNc1nc(Oc2ccc(C(=O)OC)cc2)nc(N(C)C)n1,-22,12,-31*,-5,2
CCCN1CCN(C(=O)Nc2ccc(OCC)cc2)CC1,2,2,-5,-5,0
CC1=C(C(=O)Nc2ccccc2)C(c2ccccc2C)n2nc(SCC(=O)c3ccc(C)cc3)nc2N1 (stereo unspecified),/,3,2,-1,-9
CC(C)(C)c1ccc(C(=O)NCCCNC(=O)c2ccco2)cc1,-14,4,-3,/,-11
CCN(CC)CCNC(=O)c1ccc(Sc2ccc(Cl)cc2)c(NC(C)=O)c1,-77*,1,19,-4,-16
O=C(O)c1ccc(Nc2nc3ccc(Cl)cc3[nH]2)cc1,-54*,2,-7,-7,-14
Cc1cc(C)c2nc(N(CCCN(C)C)C(=O)C3=COCCO3)sc2c1,-2,21,-20,-6,-8
COC(=O)c1ccc(NC(=O)c2nc(S(=O)(=O)Cc3cccc(C)c3)ncc2Cl)cc1,-53*,0,32,10,-28
C=Cc1ccc(Cn2c(=O)n(-c3ccc(C)cc3)c(=O)c3c2c2cc(OC)ccc2n3C)cc1,/,3,-10,-2,1
Cc1cc(C)c(C(=O)CN2C(=O)NC3(CCCCC3)C2=O)cc1C,-5,-4,-3,1,35*
CCn1nnnc1SCC(=O)NNC(=O)C1CCCCC1,-80*,4,6,-8,-3
